# Screen size: about 39,000 compounds; about 3,300 (8.5%) were called active. This is one part of a sample in which actives are shown more often than they occur.
# Test system: HepG2
# Test: cytotoxicity call (relative viability < 0.9)
# Conditions: 10 µM
row,Compound,cytotoxicity call
1,CC(C)(C)[S@@](=O)N1Cc2cc(C(=O)NCc3ccc4c(c3)OCO4)nc(-c3cccc(-c4ccccc4)c3)c2[C@H]1CCO,inactive
2,O=C(CCc1ccc(O)cc1)c1c(O)c([C@@H]2O[C@H](CO)[C@@H](O)[C@H](O)[C@H]2O)c(O)c([C@@H]2O[C@H](CO)[C@@H](O)[C@H](O)[C@H]2O)c1O,inactive
3,Cc1cc(C(=O)O)c(=O)[nH]c1C,inactive
4,N=C(N)SCCN1C(=O)c2ccccc2C1=O,inactive
5,COCCOC(=O)N1C(=O)[C@@]2(c3cc(C#CC4(O)CCCCCC4)ccc31)[C@H](C(=O)N1CCN(c3ncccn3)CC1)[C@H]1C(=O)O[C@H](c3ccccc3)[C@H](c3ccccc3)N1[C@@H]2c1ccc(OCCO)cc1,inactive
6,C[C@H](CO)N1C[C@H](C)[C@@H](CN(C)S(C)(=O)=O)Oc2ccc(NS(=O)(=O)c3ccccc3)cc2C1=O,inactive
7,COc1ccc2c3c([nH]c2c1)[C@@H](CO)N(C[C@]13CCN(CC1)Cc1cc(ccc1F)F)C(=O)Nc1ccc(cc1)F,inactive
8,COc1ccc(NC(=O)Nc2ccc3c(c2)C(=O)N([C@@H](C)CO)C[C@H](C)[C@H](CN(C)C(=O)NC2CCCCC2)OCCCC[C@@H](C)O3)cc1,inactive
9,CC(=O)N[C@@H](CCC(=O)O)C(=O)O,inactive
10,COc1ccc(CN(C)C[C@H]2Oc3ccc(NS(=O)(=O)c4cn(C)cn4)cc3CC(=O)N([C@@H](C)CO)C[C@H]2C)cc1,inactive
11,C[C@H](CO)N1C[C@H](C)[C@H](CN(C)S(=O)(=O)c2ccccc2F)Oc2ncc(C#Cc3ccccc3)cc2C1=O,inactive
12,C[C@@H]1CN([C@H](C)CO)C(=O)c2cc(NC(=O)Nc3cccc4ccccc34)ccc2O[C@@H](C)CCCCO[C@@H]1CN(C)CC1CCCCC1,active
13,O=C(N[C@H](c1ccc(F)cc1)c1ccc2ccccc2n1)C1CCN(CCOc2ccc(Cl)cc2)CC1,inactive
14,COc1ccc([C@@H](NC(=O)C2CCN(CCOc3ccc(Cl)cc3Cl)CC2)c2ccco2)cc1,inactive
15,CN1C(=O)c2cc(NC(=O)Cc3cccs3)ccc2OC[C@@H]2O[C@@H](CC(=O)NCCCN3CCOCC3)CC[C@H]21,inactive
16,Cc1noc(C)c1NC(=O)Nc1ccc2c(c1)CC(=O)N([C@@H](C)CO)C[C@@H](C)[C@H](CN(C)C(=O)Nc1ccc(C(F)(F)F)cc1)O2,inactive
17,C[C@H](CO)N1C[C@H](C)[C@@H](CN(C)Cc2ccc(C(=O)Nc3ccccc3N)cc2)Oc2ccc(NC(=O)NC3CCCCC3)cc2CC1=O,inactive
18,Cc1noc(C)c1S(=O)(=O)N(C)C[C@H]1Oc2c(NC(=O)C3CCCCC3)cccc2C(=O)N([C@H](C)CO)C[C@H]1C,inactive
19,C[C@@H]1CN([C@@H](C)CO)C(=O)c2cc(NC(=O)Cc3ccccc3)ccc2O[C@@H]1CN(C)S(=O)(=O)c1cccs1,inactive
20,C[C@@H]1CCCCO[C@@H](CN(C)S(=O)(=O)c2cccs2)[C@H](C)CN([C@@H](C)CO)C(=O)c2cc(NS(=O)(=O)c3ccc(Cl)cc3)ccc2O1,inactive
21,C[C@H]1CN([C@@H](C)CO)S(=O)(=O)c2ccc(-c3ccc(F)cc3)cc2O[C@@H]1CN(C)S(C)(=O)=O,inactive
22,C[C@@H]1CN([C@H](C)CO)C(=O)Cc2cc(NC(=O)Nc3ccc4c(c3)OCO4)ccc2O[C@@H]1CN(C)Cc1ccc(-c2ccccc2)cc1,active

row,Compound,cytotoxicity call
1,C[C@H](CO)N1C[C@H](C)[C@@H](CN(C)S(=O)(=O)c2ccc(F)cc2)Oc2ccc(NS(=O)(=O)c3ccccc3)cc2CC1=O,inactive
2,C[C@H]1CN([C@@H](C)CO)C(=O)Cc2cc(NC(=O)CCN3CCOCC3)ccc2O[C@H]1CN(C)S(=O)(=O)c1ccc(Cl)cc1,inactive
3,C[C@H](CO)N1C[C@H](C)[C@@H](CN(C)C(=O)c2ccc3c(c2)OCO3)Oc2cc(C#Cc3ccccc3F)ccc2S1(=O)=O,inactive
4,C[C@H]1CN([C@@H](C)CO)C(=O)c2cccc(NC(=O)c3ccncc3)c2O[C@@H]1CN(C)Cc1ccc(Oc2ccccc2)cc1,inactive
5,O=C(CN1CCOCC1)N[C@H]1CC[C@@H](CCNC(=O)Nc2cc(F)ccc2F)O[C@H]1CO,inactive
6,CC(C)NC(=O)N(C)C[C@H]1Oc2ccc(NS(=O)(=O)c3ccc(Cl)cc3)cc2C(=O)N([C@H](C)CO)C[C@@H]1C,inactive
7,O=C(Nc1ccc(C(F)(F)F)cc1)Nc1ccc2c(c1)[C@H]1C[C@H](CC(=O)N3CCc4ccccc4C3)O[C@@H](CO)[C@H]1O2,inactive
8,CC(C)CC#Cc1cnc2c(c1)C(=O)N([C@H](C)CO)C[C@H](C)[C@H](CN(C)S(=O)(=O)c1cn(C)cn1)O2,inactive
9,COCC#Cc1ccc2c(c1)O[C@@H](CN(C)S(=O)(=O)c1ccc(C)cc1)[C@@H](C)CN([C@@H](C)CO)S2(=O)=O,inactive
10,C[C@H]1CCCCO[C@H](CN(C)S(=O)(=O)c2ccc(Cl)cc2)[C@@H](C)CN([C@@H](C)CO)C(=O)c2cc(NC(=O)Nc3ccc(C(F)(F)F)cc3)ccc2O1,inactive
11,C[C@@H]1CN([C@H](C)CO)C(=O)c2cc(NS(=O)(=O)c3cn(C)cn3)ccc2O[C@@H]1CN(C)S(C)(=O)=O,inactive
12,COC1=CC(C)C2CC3OC(=O)CC4C(C)=C(OC)C(=O)C(C2(C)C1=O)C34C (centres undefined),inactive
13,O=C(O)c1cccnc1,inactive
14,COc1cccc(S(=O)(=O)N(C)C[C@@H]2OCc3cnnn3CCCC(=O)N([C@@H](C)CO)C[C@@H]2C)c1,inactive
15,O=C(NC1Cc2ccccc2C1)[C@@H]1[C@@H](CO)[C@@H]2Cn3c(cccc3=O)[C@@H]2N1C(=O)c1cnccn1,inactive
16,C[C@@H]1CN([C@@H](C)CO)S(=O)(=O)c2ccc(C#Cc3ccncc3)cc2O[C@H]1CN(C)C(=O)Nc1ccc2c(c1)OCO2,active
17,C[C@H](CO)N1C[C@H](C)[C@H](CN(C)Cc2ccc(-c3ccccc3)cc2)Oc2ccc(NC(=O)Nc3ccc4c(c3)OCO4)cc2CC1=O,active
18,Nc1nnc(-c2ccno2)o1,inactive
19,C[C@@H]1CCCCO[C@H](CN(C)C(=O)Nc2ccc3c(c2)OCO3)[C@H](C)CN([C@@H](C)CO)C(=O)c2cc(NC(=O)c3ccncc3)ccc2O1,inactive
20,C[C@@H]1CCCCO[C@@H](CN(C)S(=O)(=O)c2ccc(Cl)cc2)[C@@H](C)CN([C@@H](C)CO)C(=O)c2cc(NS(=O)(=O)c3ccc(Cl)cc3)ccc2O1,inactive
21,O=C1N(Cc2ccccc2)Cc2ccccc2C[C@@]12N=C(c1ccc(OCCCO)cc1)O[C@H]2c1ccccc1,active
22,CC(C)(O)c1ccccc1CCC(SCC1(CC(=O)[O-])CC1)c1cccc(C=Cc2ccc3ccc(Cl)cc3n2)c1.[Na+] (centres undefined),inactive

row,Compound,cytotoxicity call
1,C[C@@H]1CN([C@@H](C)CO)C(=O)c2cc(NC(=O)NC3CCCCC3)ccc2O[C@@H](C)CCCCO[C@H]1CN(C)Cc1ccncc1,inactive
2,C[C@H](CO)N1C[C@H](C)[C@@H](CN(C)C(=O)Nc2ccc(C(F)(F)F)cc2)OCCCC[C@H](C)Oc2ccc(NS(=O)(=O)c3ccccc3)cc2C1=O,inactive
3,O=C(OC[C@H]1O[C@@H](OC(=O)c2cc(O)c(O)c(O)c2)[C@H](OC(=O)c2cc(O)c(O)c(O)c2)[C@@H](OC(=O)c2cc(O)c(O)c(O)c2)[C@@H]1OC(=O)c1cc(O)c(O)c(O)c1)c1cc(O)c(O)c(O)c1,active
4,NC(=O)c1ncn([C@H]2O[C@@H](COP(=O)(O)O)[C@@H](O)[C@@H]2O)c1N,inactive
5,C[C@@H]1CN([C@@H](C)CO)C(=O)c2cc(NC(=O)Nc3ccc4c(c3)OCO4)ccc2O[C@@H](C)CCCCO[C@@H]1CN(C)CC1CCCCC1,inactive
6,COc1ccccc1N1CCN(CC(O)COc2cccc3ccccc23)CC1 (centres undefined),active
7,C[C@H](CO)N1C[C@H](C)[C@H](CN(C)C)Oc2ccc(NS(=O)(=O)c3cn(C)cn3)cc2CC1=O,inactive
8,CC(C)(C)OC(=O)CC[C@]1(C(=O)NCc2ccccc2)N=C(c2ccc(OCCCO)cc2)O[C@H]1c1ccccc1,active
9,COc1ccc(CN(C)C[C@@H]2OCCCC[C@@H](C)Oc3ccc(NS(=O)(=O)c4ccc(OC)cc4)cc3C(=O)N([C@H](C)CO)C[C@H]2C)cc1,inactive
10,Cc1noc(C)c1S(=O)(=O)N(C)C[C@H]1Oc2c(NC(=O)c3cnccn3)cccc2C(=O)N([C@H](C)CO)C[C@H]1C,inactive
11,C[C@H]1CN([C@@H](C)CO)C(=O)Cc2cc(NC(=O)Nc3ccc(C(F)(F)F)cc3)ccc2O[C@@H]1CN(C)Cc1ccncc1,active
12,C[C@@H]1CN([C@@H](C)CO)C(=O)Cc2cc(NS(=O)(=O)c3ccc(F)cc3)ccc2O[C@@H]1CN(C)Cc1ccc(Oc2ccccc2)cc1,active
13,C[C@@H]1CN([C@@H](C)CO)S(=O)(=O)c2ccc(C#Cc3ccccc3F)cc2O[C@H]1CN(C)C(=O)Cc1cccnc1,inactive
14,C[C@@H]1CN([C@H](C)CO)C(=O)Cc2cc(NC(=O)Nc3ccc(C(F)(F)F)cc3)ccc2O[C@@H]1CN(C)C(=O)NC1CCCCC1,active
15,CC(C)C(=O)[C@@H]1C(=O)O[C@@H](c2ccoc2)[C@]2(C)[C@H](O)[C@@H](O)[C@@]34O[C@]5(C)O[C@]3([C@H]12)[C@H](O)[C@@]1(O)[C@H](O)[C@]2(C)C[C@]1(O5)[C@@]4(C)[C@H]2CC(=O)O,active
16,C[C@@H]1CN([C@@H](C)CO)S(=O)(=O)c2ccc(/C=C/c3ccccc3)cc2O[C@H]1CN(C)C(=O)Nc1cc(F)ccc1F,inactive
17,C[C@H](CO)N1C[C@H](C)[C@@H](CN(C)C)Oc2ccc(NC(=O)Cc3cn(C)c4ccccc34)cc2CC1=O,inactive
18,C[C@@H]1CCCCO[C@H](CN(C)C(=O)C2CCCCC2)[C@@H](C)CN([C@H](C)CO)C(=O)c2cc(NC(=O)c3ccncc3)ccc2O1,inactive
19,CC(C)CC#Cc1ccc2c(c1)O[C@@H](CN(C)CC1CCOCC1)[C@@H](C)CN([C@H](C)CO)S2(=O)=O,inactive
20,COc1ccc(O)c(N)c1,active

# — the antibiotic and cytotoxicity screens of Wong et al. (2023)
